# Among all 310,000 compounds or so, about 3,400 (1.1%) were called active.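 Rule for the calls: active = fluorescence ratio B-score at most minus 3 library SDs, with starting brightness B-score within 2 library SDs (cut at about -5.5 in these data); inactive = the rest, inconclusive results apart.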 Only a selection was taken, and actives are over-represented in it overall. Peptide text beside a SMILES is read from it. * marks the point of attachment. OPac = O=C(CO*)c1ccccc1; Bz = O=C(c1ccccc1)*
# Biological target: Potassium voltage-gated channel subfamily KQT member 2 (Rattus norvegicus) (UniProt O88943)
# Experiment: KCNQ2 channel blockers in CHO-K1 cells – cell-based, FluxOR thallium flux, B-score, primary screen (AID 2156)
# Conditions: 20 min, at 10 µM; stronger effect = lower value
# Sequence of Potassium voltage-gated channel subfamily KQT member 2 (Rattus norvegicus) (O88943 whole entry, looked up): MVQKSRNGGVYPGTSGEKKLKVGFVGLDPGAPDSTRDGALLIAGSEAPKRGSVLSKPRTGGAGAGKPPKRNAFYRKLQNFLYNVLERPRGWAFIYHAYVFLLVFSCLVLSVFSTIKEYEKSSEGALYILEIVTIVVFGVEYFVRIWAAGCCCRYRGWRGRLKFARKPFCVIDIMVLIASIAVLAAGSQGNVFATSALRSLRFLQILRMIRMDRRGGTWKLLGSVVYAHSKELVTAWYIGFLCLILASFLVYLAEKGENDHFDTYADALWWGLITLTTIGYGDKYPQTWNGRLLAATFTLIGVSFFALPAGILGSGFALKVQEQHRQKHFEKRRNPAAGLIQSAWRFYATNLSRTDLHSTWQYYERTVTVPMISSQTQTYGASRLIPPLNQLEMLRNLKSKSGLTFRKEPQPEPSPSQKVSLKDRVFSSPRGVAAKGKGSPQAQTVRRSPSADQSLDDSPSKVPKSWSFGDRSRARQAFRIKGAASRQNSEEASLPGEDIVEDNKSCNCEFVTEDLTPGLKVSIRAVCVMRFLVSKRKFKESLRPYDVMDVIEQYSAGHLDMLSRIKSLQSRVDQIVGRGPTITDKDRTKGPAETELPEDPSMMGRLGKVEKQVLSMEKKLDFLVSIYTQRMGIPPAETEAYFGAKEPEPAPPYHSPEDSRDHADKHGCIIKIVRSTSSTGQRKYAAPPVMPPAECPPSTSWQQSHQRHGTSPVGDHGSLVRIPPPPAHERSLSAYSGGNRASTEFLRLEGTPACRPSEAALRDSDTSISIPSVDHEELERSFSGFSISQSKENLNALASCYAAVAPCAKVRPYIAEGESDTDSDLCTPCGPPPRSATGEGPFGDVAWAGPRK
row,SMILES,B-score
1,CCCn1c(SCC(=O)Nc2cccc(C(=O)OCC)c2)nnc1-c1ccoc1C,-0.31 (inactive)
2,Cc1cc(NC(=O)C(C)SCC(=O)Nc2ccccc2N2CCCCC2)no1 (stereo not given),inactive
3,COCCNC(=O)COc1ccccc1C,-1.11 (inactive)
4,COC(=O)[C@@]12CCCN1[C@H](c1ccc(-c3ccc(F)cc3)c(OC)c1)[C@H]1C(=O)N(C)C(=O)[C@H]12,inactive
5,O=C(COC(=O)c1cccc(Cl)c1)Nc1ccc2[nH]c(=O)[nH]c2c1,inactive
6,CN(/N=C/c1ccccc1)C(=S)c1ccccc1,inactive
7,COc1ccc(OC(C)C(=O)NCCc2nc3ccccc3[nH]2)cc1 (stereo not given),inactive
8,COc1ccccc1NC(=O)CSc1nnc(C)n1CC1CCCO1 (stereo not given),inactive
9,Cc1csc(=O)n1CC(=O)OCC(=O)N(CC(C)C)c1c(N)n(Cc2ccccc2)c(=O)[nH]c1=O,inactive
10,COC(=O)C1=C(C)N(c2ccc(Br)cc2)C(=O)/C1=C\c1ccco1,-1.96 (inactive)
11,O=C(CNCCC1=CCCCC1)Nc1ccccc1N1CCCCCC1,-8.12 (active)
12,O=C(Nc1ccccc1Cl)/C(Cl)=C(\Cl)S(=O)c1ccccc1 (stereo not given),-9.85 (active)
13,COc1cccc(-c2cnc(OC(C)(C)C)nc2OC(C)(C)C)c1,-7.02 (active)
14,O=C(COC(=O)c1ccccc1)Nc1ccccc1Sc1ccccc1,-0.64 (inactive)
15,CC(C)N(Cc1nnc(-c2ccc(Cl)cc2)o1)C(=O)C1=COCCO1,-1.82 (inactive)
16,Nc1c(-c2ccccc2)nnn1Cc1ccccc1,inactive
17,COc1ccc(Cl)cc1NC(=O)c1cccc(N2C(=O)C3CC=CCC3C2=O)c1 (stereo not given),-0.4 (inactive)
18,O=C(NC1CCCCC1)c1ccc(-c2ccc(Cl)cc2)o1,-3.97 (inactive)
19,O=C(COC(=O)Cc1ccccc1F)NNC(=O)c1ccc(Cl)cc1,inactive
20,CC(=O)N1N=C(c2ccncc2)OC1(Cc1ccccc1)Cc1ccccc1,-7.53 (active)
21,Cc1ccccc1C(=O)Nc1ccccc1Sc1ccccc1,-8.36 (active)
22,O=c1[nH]c(CSc2ncc(-c3ccc(F)cc3)n2Cc2ccco2)nc2ccccc12,inactive
23,CCN1CCN(c2c(Cl)cccc2NC(=O)c2ccc(Br)o2)CC1,-6.14 (active)
24,Cc1nc(-c2ccc(F)cc2)c(CC(=O)Nc2cccc(S(=O)(=O)N3CCOCC3)c2)s1,-0.75 (inactive)

row,SMILES,B-score
1,O=C(COc1coc(CN2CCN(c3ccccc3F)CC2)cc1=O)N1CCc2ccccc21,inactive
2,CCCN(CC(=O)Nc1ccccc1OC)C(=O)CCC(=O)c1ccc(F)cc1,-1.98 (inactive)
3,CN(CC(=O)Nc1cccc(F)c1)C(=O)C1=COCCO1,-0.61 (inactive)
4,O=C(CNC(=O)c1ccccc1)NCC(=O)OCC(=O)c1ccccc1 (Bz-Gly-Gly-OPac),inactive
5,O=C(Nc1ccccc1Cl)Nn1cnnc1,inactive
6,CC1CCN(C(=O)c2ccc3c(c2)NC(=O)CN3)CC1,-0.25 (inactive)
7,Cc1ccc(CNS(=O)(=O)CCNC(=O)c2ccccc2)cc1,inactive
8,C=CCOc1ccc(/C=C/C(=O)OC(C)C(=O)Nc2ccc(NC(C)=O)cc2)cc1 (stereo not given),inactive
9,CCN(CC(=O)Nc1ccc(NC(C)=O)cc1)C(=O)C1CC(=O)N(Cc2ccc(C)cc2)C1 (stereo not given),-0.36 (inactive)
10,CCCCn1c(N)c(N(Cc2ccccc2OC)C(=O)COc2cc(C)ccc2Cl)c(=O)[nH]c1=O,-0.97 (inactive)
11,Cc1ccccc1C(=O)Nc1ccccc1NC(=O)c1ccccc1C,inactive
12,CCOc1ccc(NS(=O)(=O)c2ccc(C(=O)NC3CCN(Cc4ccccc4)CC3)cc2)cc1,inactive
13,Cc1ccc(Cl)cc1NC(=O)c1ccccn1,-3.49 (inactive)
14,c1ccc(-c2nc(NCc3ccco3)c3ccccc3n2)cc1,-3.7 (inactive)
15,Cc1cc(C(=O)Nc2ccccc2N2CCOCC2)c2ccccc2n1,-6.19 (active)
16,CC[C@@]12C(=O)N(c3ccccc3)C(=O)N1[C@H](c1ccc(Br)cc1)[C@@H]1C(=O)N(C(C)(C)C)C(=O)[C@@H]12,inactive
17,Cc1ccc(CN2CCN(c3ccccc3Cl)CC2)o1,-0.4 (inactive)
18,Cc1ccc(C(=O)NNC(=O)C(C)Oc2ccc3ccccc3c2)o1 (stereo not given),inactive
19,CC(C)[C@H](NC(=O)OCc1ccccc1)C(=O)OCc1ccccc1,-7.34 (active)
20,O=C(O)c1ccccc1C(=O)Nc1ccccc1[N+](=O)[O-],-1 (inactive)
21,COc1ccc(-c2ccc3nnc(SCC(=O)Nc4ccc(NC(C)=O)cc4)n3n2)cc1,-0.47 (inactive)
22,CN(C1CCS(=O)(=O)C1)S(=O)(=O)c1ccc2ccccc2c1 (stereo not given),-0.6 (inactive)
23,CCn1c(SC(C)C(=O)Nc2ccc(N3CCOCC3)cc2)nnc1-c1ccco1 (stereo not given),inactive
24,O=C(c1cccc(C(=O)N2CCN(c3ccc(F)cc3)CC2)c1)N1CCN(c2ccc(F)cc2)CC1,-6 (active)

row,SMILES,B-score
1,CN(C)CCCN1C(=O)CSC1c1ccc([N+](=O)[O-])cc1 (stereo not given),-0.19 (inactive)
2,CC1CCN(C(=O)COC(=O)c2cc(S(=O)(=O)N3CCOCC3)ccc2Cl)CC1,inactive
3,Cc1ccc(S(=O)(=O)Oc2ccc(/C=N/NC(=O)c3ccncc3)cc2)cc1,-0.5 (inactive)
4,COc1ccc(CCN(C(=O)COc2ccccc2)c2nc(-c3ccccc3)cs2)cc1OC,-7.67 (active)
5,COc1ccc2c(c1)O/C(=C\c1ccccc1O)C2=O,-0.61 (inactive)
6,CCC(C)n1c(-c2cc(OC)c(OC)c(OC)c2)nc2nc3ccccc3nc21 (stereo not given),-6.81 (active)
7,C=CCNC(=O)CSc1nc2scc(-c3ccco3)c2c(=O)n1CC=C,-1 (inactive)
8,Cc1ccc2c(c1)N(C(=O)CCC(=O)NCc1cccnc1)CCO2,-0.11 (inactive)
9,CCCOC1CCCN(C(=O)c2cc(COc3cncc(Cl)c3)on2)C1 (stereo not given),-8.22 (active)
10,O=C(N/N=C/c1cc(Br)c(O)c([N+](=O)[O-])c1)C(O)(c1ccccc1)c1ccccc1,inactive
11,Cc1ccc(C(=O)C(C)OC(=O)Cc2n[nH]c(=O)c3ccccc23)cc1C (stereo not given),inactive
12,O=C(CCN1CCc2ccccc2C(O)(c2ccccc2)C1)c1ccc2c(c1)OCCO2 (stereo not given),-6.97 (active)
13,Cc1ccc(S(=O)(=O)NCCC(=O)OCC(=O)N(C)c2ccccc2)cc1,inactive
14,O=C(CN1CCN(C2CCCCC2)CC1)Nc1ccccc1N1CCCCC1,inactive
15,Cc1ccc(Cl)c(OCC(=O)N(C)CC(=O)Nc2ccc(N3CCOCC3)cc2)c1,inactive
16,Cc1cc(Cl)c2oc(C(=O)N(C)C(C)c3ccccn3)c(C)c2c1 (stereo not given),-5.81 (active)
17,COc1ccc(-c2csc3ncnc(N4CCN(S(=O)(=O)c5cccc(F)c5)CC4)c23)cc1,-2.13 (inactive)
18,CN1C(C(=O)NCC2CC2)CC2Cn3c(nc4ccccc43)C21 (stereo not given),inactive
19,COC(=O)CNC(=O)c1cc(-c2ccncc2)nc2ccccc12,-0.09 (inactive)
20,Cn1c(-c2ccc(F)cc2)cnc1SCC(=O)NNC(=O)Cc1ccccc1,inactive
21,COc1cccc(NC(=O)CN(C)C(=O)CSCc2nc3scc(-c4cccs4)c3c(=O)[nH]2)c1,inactive
22,O=C(CCCN1C(=O)/C(=C/c2ccco2)SC1=S)Nc1ccccc1,-0.39 (inactive)
23,Cc1cccc(-[n+]2c(-c3cccc(Br)c3)[nH]c3nc4ccccc4nc32)c1,-6.92 (active)
24,CCOC(=O)C1CCN(C(=O)Nc2cccc(OC)c2)CC1,-0.14 (inactive)

row,SMILES,B-score
1,O=C(Nc1cccc(F)c1)[C@@H]1CCCN1,-0.48 (inactive)
2,COc1ccc(Cl)cc1NC(=O)CCN1CCOCC1,-1.02 (inactive)
3,CCOC(=O)C1CCN(C(=O)COC(=O)C2CCN(S(=O)(=O)c3ccc4c(c3)OCCO4)CC2)CC1,inactive
4,CC12CCC(=O)N1C(C(=O)Nc1ccc(F)c(F)c1F)CS2 (stereo not given),inactive
5,O=S(=O)(Nc1ccc(-c2ccc(N3CCOCC3)nn2)cc1)c1cc(Cl)ccc1Cl,-0.08 (inactive)
6,COc1ccc(C)cc1NC(=O)C(OC(=O)c1cccc(S(=O)(=O)N(C)c2ccccc2)c1)c1ccccc1 (stereo not given),-7.07 (active)
7,CCCCn1c(N)c(N(CC(C)C)C(=O)c2cccc(S(=O)(=O)N3CC(C)OC(C)C3)c2)c(=O)[nH]c1=O (stereo not given),inactive
8,CCN(CC)S(=O)(=O)c1ccc(N2CCOCC2)c(NC(=O)C2COc3ccccc3O2)c1 (stereo not given),-6.56 (active)
9,CN1/C(=c2/s/c(=C3/C(=O)N(c4ccccc4)NC3=Nc3ccccc3)n(C)c2=O)C(C)(C)c2ccccc21,-7.74 (active)
10,Cc1ccc(C(C)C)cc1OCCN1CCCC1,inactive
11,CCc1ccc(OCC(=O)NCC(c2ccc(Cl)cc2)N2CCCCC2)cc1 (stereo not given),-5.91 (active)
12,Cc1cccc(NC(=O)C2CCCN2S(=O)(=O)c2ccc(F)cc2)c1C (stereo not given),-3.21 (inactive)
13,COc1ccccc1CNC(=O)CSc1nc(=O)n(Cc2ccncc2)c2c1CCC2,-0.12 (inactive)
14,COc1ccc(Cc2nnc(SCC(=O)N(c3ccccc3)C(C)C)n(N)c2=O)cc1,-2.15 (inactive)
15,Clc1ccccc1SCc1nc2ccccc2[nH]1,-5.77 (active)
16,COc1ccc2c(c1)C(=O)Nc1cc(Cl)ccc1N2,inactive
17,COc1ccc(NS(=O)(=O)c2ccc(C)c(C(=O)NCC(c3cccs3)N3CCOCC3)c2)cc1 (stereo not given),-0.42 (inactive)
18,O=C1CC2(CCN(C(=O)COc3ccc(F)cc3)CC2)Oc2ccccc21,inactive
19,Cc1ccc(NC(=O)NC(=O)N(C2CCCCC2)S(=O)(=O)c2ccccc2)cc1,-1.57 (inactive)
20,COc1ccc(C(=O)N(Cc2ccccc2)c2ccc(C)cc2)cc1S(=O)(=O)N1CCOCC1,-0.58 (inactive)
21,CCN(CC)c1ccc(NC(=O)c2ccc(=O)[nH]c2)cc1S(=O)(=O)Nc1ccc(OC)cc1,-0.01 (inactive)
22,CCC[C@@H]1C[C@@]1(CCC)[C@@H](NC(=O)c1ccccc1)c1ccc(C(=O)OC)cc1,-5.11 (inactive)
23,Cc1ncc(CO)c(/C=N/NC(=O)c2cccc(S(=O)(=O)N3CCCC3)c2)c1O,-2.49 (inactive)
